The source of these data is PubChem BioAssay (NCATS).

A short description of experiment [1]: qHTS Assay for Identifying Gametocytocidal Compounds (AID 743244). Also: potency is read from the fitted curve at half-maximal effect.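 As to max response: actives lower the fluorescent signal which means gametocytes are killed.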 The conditions noted are these: P. falciparum 3D7 stage III-V gametocytes, alamarBlue, 72 h; max response: stronger effect = lower value. The gist of the method: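 Stage III–V gametocytes of P. falciparum 3D7 were seeded at 20,000 cells/well onto pre-dispensed compounds. After 72 h, 37 °C, 5% CO2, alamarBlue was added for another 24 h.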

Experiment [2] in a line: qHTS assay for measurement of the activity of small molecule inhibitors on Zika virus induced Caspase-3 activity in human iPSC derived neural progenitor cells (hNPCs) (AID 1224857). Also: nearly all actives have a fitted effect of over 65% in size. The gist of the method: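 Values are percent inhibition of virus-induced caspase-3/7 signal, scaled between uninfected cells and ZIKV-infected cells. Infection used 2 FFU/cell for 6 h after 1 h compound exposure.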
(qHTS replaces the single test concentration by a dilution series.)

The nature of experiment [3]: qHTS assay for measurement of the activity of small molecule inhibitors on Zika virus induced Caspase-3 activity in human astrocytoma cells (AID 1224859). The gist of the method:
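Compound added 1 h pre-infection; ZIKV 2 FFU/cell on SNB-19 cells, 6 h, 37 C/5% CO2. Caspase-Glo 3/7 luminescence; values as % inhibition of ZIKV-induced caspase activity.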

The nature of experiment [4]: P-glycoprotein substrates identified in KB-8-5-11 adenocarcinoma cell line, qHTS therapeutic library screen (AID 1346987). Also: nearly all actives have a fitted effect of over 65% in size. The gist of the method:
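KB-8-5-11, a colchicine-selected P-gp-overexpressing KB-3-1 subline, was grown without colchicine for the assay. Cells were seeded at 500 cells/well, dosed in concentration-response and incubated 72 h at 37 degree C, 5% CO2. Viability was read by CellTiter-Glo luminescence.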

Where “and” joins values, the source holds several entries; their conditions need not be identical. Identical values can stand only once. A number with no mark means an inactive call. Results filed as inconclusive are left out. Entries that show only a call come without a potency. Calls of active or inactive are those of the source. Calls follow the shape of the dose curve; as a rule, active = well fitted curve in the direction sought with a large enough effect; inconclusive = small, poorly fitted or top-dose-only effect, or another doubt; inactive = no such curve, though single readings can be large; an effect the other way counts as inactive or inconclusive.

`CC(=O)OCC(=O)[C@@]1(O)[C@H](OC(C)=O)C[C@H]2[C@@H]3CCC4=CC(=O)C=C[C@]4(C)[C@@]3(F)[C@@H](O)C[C@@]21C`: the max response in experiment [1] was -5.18%. For the same compound, the Potency entry in experiment [2] and in experiment [4] was “inactive” in each case. Further, the outcome in experiment [3] was inactive.

As for `CN1C(=O)CC(C)(c2ccccc2)C1=O` (configuration not stated), the max response in experiment [1] was -8.12%. Besides, the Potency entry in experiment [2] and in experiment [4] was “inactive” each time. For the same compound, the outcome in experiment [3] was inactive.

For `OCCCc1ccccc1`, the max response in experiment [1] was -2.92%. In addition, the Potency result in experiment [2] and in experiment [4] was “inactive” throughout. Also, the outcome in experiment [3] was inactive.

Consider `CCOC(=O)OCC/C(SC(=O)OCC)=C(\C)N(C=O)Cc1cnc(C)nc1N`, for which the max response in experiment [1] was 11.2%. Besides, the Potency entry in experiment [2] and in experiment [4] was “inactive” throughout. Also, in experiment [3], the outcome was inactive.

For `CCCCCC1Nc2cc(C(F)(F)F)c(S(N)(=O)=O)cc2S(=O)(=O)N1` (configuration not stated), in experiment [1], the max response was 13.4%. Further, the Potency result in experiment [2] and in experiment [4] was “inactive” throughout. Further, in experiment [3], the compound was called inactive.

Turning to `O=C(Nc1ccc(S(=O)(=O)N2CCOCC2)cc1)c1cc(Cl)ccc1NS(=O)(=O)c1ccc(Cl)s1`, in experiment [1], the max response was 15.3%. The Potency entry in experiment [2] and in experiment [4] was “inactive” throughout. In experiment [3], the compound was classed as inactive.

Turning to `CCCCCCCCCCCCCCCC[N+](C)(C)Cc1ccccc1`, the Potency in experiment [1] is 7.08 µM (active). In addition, the Potency entry in experiment [2] and in experiment [4] was “inactive” in each case. For the same compound, in experiment [3], the outcome was inactive.

With `CCN1CCN(C(=O)N[C@@H](C(=O)N[C@@H]2C(=O)N3[C@@H]2SC(C)(C)[C@H]3C(=O)O)c2ccccc2)C(=O)C1=O`, the max response in experiment [1] is -7.03%. Also, the Potency result in experiment [2] and in experiment [4] was “inactive” throughout. The result in experiment [3] was inactive.

On to `CCc1cc(S(=O)(=O)O)c2cc(C(C)C)cccc1-2`, for which the max response in experiment [1] was 0.277%. For the same compound, the Potency entry in experiment [2] and in experiment [4] was “inactive” throughout. The call in experiment [3] was inactive.

For `CCC(C(=O)NC(=O)NC(C)=O)c1ccccc1` (configuration not stated), in experiment [1], the max response is -11.8%. For the same compound, the Potency result in experiment [2] and in experiment [4] was “inactive” in each case. Moreover, in experiment [3], the outcome was inactive.

With `CC(C)=CCC/C(C)=C/CC/C(C)=C/CCC(=O)OC/C=C(\C)CCC=C(C)C`, the max response in experiment [1] is -4.29%. In addition, the Potency result in experiment [2] and in experiment [4] was “inactive” each time. Also, in experiment [3], the call was inactive.

As for `O=C(O)Cc1ccc(OCCNC[C@H](O)c2ccccc2)cc1`, the max response in experiment [1] is -2.47%. Moreover, the Potency result in experiment [2] and in experiment [4] was “inactive” each time. Besides, the compound was called inactive in experiment [3].

For the compound `CCCCC/C=C\C/C=C\CCCCCCCC(=O)NC(C)c1ccccc1` (configuration not stated), in experiment [1], the max response is -1.75%. The Potency result in experiment [2] and in experiment [4] was “inactive” throughout. Moreover, in experiment [3], the call was inactive.

For the compound `Cc1ccccc1C(=O)N1CC/C(=N\OS(=O)(=O)O)c2ccc(Cl)cc21`, in experiment [1], the max response was 0.506%. Besides, the Potency result in experiment [2] and in experiment [4] was “inactive” each time. Also, in experiment [3], the outcome was inactive.

As for `CC(=O)Nc1c(I)c(NC(C)=O)c(I)c(C(=O)O)c1I`, the max response in experiment [1] is -5.52%. Also, the Potency result in experiment [2] and in experiment [4] was “inactive” throughout. The compound was classed as inactive in experiment [3].

With `O=P(O)(O)OCC(O)CO` (configuration not stated), the max response in experiment [1] is 11.3%. In addition, the Potency entry in experiment [2] and in experiment [4] was “inactive” in each case. Further, the outcome in experiment [3] was inactive.

For `CC(=O)[C@H]1CC[C@H]2[C@@H]3C=CC4=CC(=O)CC[C@@]4(C)[C@@H]3CC[C@]12C`, the max response in experiment [1] is -3.42%. The Potency result in experiment [2] and in experiment [4] was “inactive” each time. The call in experiment [3] was inactive.

For `C[N+]1(C)CCC(OC(=O)C(O)(c2ccccc2)C2CCCC2)C1` (configuration not stated), in experiment [1], the max response is -10.9% and -9.67%. The Potency result in experiment [2] and in experiment [4] was “inactive” throughout. For the same compound, in experiment [3], the call was inactive.
